According to PubChem BioAssay (NCI):
This is part of a sample that, as a whole, favours compounds with a hit. Of some 79,000 tested, about 15% had one in any assay. Values without a mark were called inactive. The source made the active and inactive calls. No stated cut-off is given here; in the data, active means growth inhibition above about 70%; inactive means the rest. *1 amine or outer side, *2 acyl side, *3 side chain or, on linkers, in order; H or OH if unused. Where a SMILES comes first, the peptide text is derived from it. Bridges are numbered along the chain shown (N, C = ends). Roman numbers before positions name the chains, in order. [ ]: non-standard residue; d: D form. Actinocin(9to1) = Cc1c2oc3c(C)ccc(C(=O)[*:1])c3nc-2c(C(=O)[*:2])c(N)c1=O; X13 = O=C1CC(C(=O)[*:2])N([*:1])C1; NMeV = CN[CH](C(=O)O)C(C)C; Sar = CNCC(=O)O

What was measured:
[1] = NCI Yeast Anticancer Drug Screen. Data for the rad50 strain (AID 155);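 further: 0% = growth of vehicle-only cultures of the same strain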; conditions: S. cerevisiae rad50 strain growth inhibition; at 50.0 µM; hits give high values
Summary of the method: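 Compounds were tested on a yeast strain with an engineered DNA damage repair alteration; the reported value is growth inhibition normalised to vehicle treatment.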

[2] = NCI Yeast Anticancer Drug Screen. Data for the mec2-1 strain (AID 157); conditions: S. cerevisiae mec2-1 strain, at 50.0 µM, hits give high values
Summary of the method: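 Strain: mec2-1 (DNA repair/cell cycle alteration). Compound exposure, then growth measured; inhibition expressed relative to vehicle.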

[3] = NCI Yeast Anticancer Drug Screen. Data for the sgs1 mgt1 strain (AID 161);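 further: 0% = growth of cultures given vehicle only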; conditions: S. cerevisiae sgs1 mgt1 strain, at 50.0 µM, hits give high values
Summary of the method: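 Genetically altered yeast, compound exposure, growth inhibition relative to vehicle.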

[4] = NCI Yeast Anticancer Drug Screen. Data for the cln2 rad14 strain (AID 165);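 further: 0% = growth equal to vehicle treated cultures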; conditions: S. cerevisiae cln2 rad14 strain, at 50.0 µM, hits give high values
Summary of the method: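 Compounds are applied to the cln2 rad14 yeast strain, and growth is then compared with that of vehicle-treated cultures to give inhibition.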

[5] = NCI Yeast Anticancer Drug Screen. Data for the bub3 strain (AID 167); conditions: S. cerevisiae bub3 mutant strain, at 50.0 µM, hits give high values
Summary of the method: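 Growth of a checkpoint-deficient yeast mutant is measured after compound exposure. Values represent inhibition relative to vehicle.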

[6] = NCI Yeast Anticancer Drug Screen. Data for the mlh1 rad18 strain (AID 175); conditions: S. cerevisiae mlh1 rad18 strain growth inhibition; at 50.0 µM; hits give high values
Summary of the method: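 Read-out is yeast growth inhibition, calculated against vehicle-only controls. The compound was applied to a strain engineered with DNA damage repair alterations.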

COC1(C)CNCC(C)(C)NC(=O)C(C)(OC)CNCC(C)(C)NC1=O (stereo unspecified)
growth inhibition [1]: -10.9% | growth inhibition [2]: 2.1% | growth inhibition [3]: -20.7% | growth inhibition [4]: -17% | growth inhibition [5]: -32.5% | growth inhibition [6]: -19.6%

COc1cc(/C=C2\SC(=S)N(C=C3C(=O)NC(=O)NC3=O)C2=O)cc(OC)c1OC
growth inhibition [1]: 7.5% | growth inhibition [2]: -0.75% | growth inhibition [3]: 19.1% | growth inhibition [4]: 11.8% | growth inhibition [5]: 7% | growth inhibition [6]: 5.65%

COc1cc2c(cc1O)[C@@H]1Cc3c(cc(OC)c(OC)c3Oc3cc4c(cc3OC)CCN(C)[C@@H]4Cc3ccc(O)cc3)[C@H](C2)N1C
growth inhibition [1]: 14.9% | growth inhibition [2]: 8.75% | growth inhibition [3]: 0.15% | growth inhibition [4]: 12.1% | growth inhibition [5]: -10.4% | growth inhibition [6]: -56%

CCC(C)NC(=O)Nc1ccccc1 (stereo unspecified)
growth inhibition [1]: 13.3% | growth inhibition [2]: 8.95% | growth inhibition [3]: -0.65% | growth inhibition [4]: 3.9% | growth inhibition [5]: -2.45% | growth inhibition [6]: 6.35%

O=C1C2C(C(=O)N1c1ccccc1)C1(Br)c3ccccc3C2(Br)C2C(=O)N(c3ccccc3)C(=O)C21 (stereo unspecified)
growth inhibition [1]: -9.6% | growth inhibition [2]: 6.3% | growth inhibition [3]: -3.35% | growth inhibition [4]: -13.4% | growth inhibition [5]: -4.55% | growth inhibition [6]: -2.55%

CN(C)C(=O)CCOc1cccc2ccccc12
growth inhibition [1]: 16.6% | growth inhibition [2]: -3.1% | growth inhibition [3]: -16% | growth inhibition [4]: -69.5% | growth inhibition [5]: -20.8% | growth inhibition [6]: 1%

CC12OC(=O)C(C#N)C1(C)C1C(=O)CCCC12 (stereo unspecified)
growth inhibition [1]: -2.8% | growth inhibition [2]: -7.55% | growth inhibition [3]: 7.4% | growth inhibition [4]: 1.9% | growth inhibition [5]: -0.3% | growth inhibition [6]: -8.55%

O=C1OC(=O)C2C3C=CC(C3)C12 (stereo unspecified)
growth inhibition [1]: 17.2% | growth inhibition [2]: -5.35% | growth inhibition [3]: 23.1% | growth inhibition [4]: -20.4% | growth inhibition [5]: -1.45% | growth inhibition [6]: 21.4%

Oc1ccccc1/C=N\Sc1ccc(Br)cc1
growth inhibition [1]: 23.9% | growth inhibition [2]: 13.8% | growth inhibition [3]: 22% | growth inhibition [4]: 4.25% | growth inhibition [5]: 3.95% | growth inhibition [6]: 17%

CNC(=S)ON1CCCCC1
growth inhibition [1]: 6.65% | growth inhibition [2]: 19.9% | growth inhibition [3]: -23.3% | growth inhibition [4]: -7.95% | growth inhibition [5]: -5.95% | growth inhibition [6]: -38.5%

O=C(N/N=C/c1ccccc1)C1CC1
growth inhibition [1]: 9.35% | growth inhibition [2]: -10.2% | growth inhibition [3]: 10.2% | growth inhibition [4]: 8% | growth inhibition [5]: 9.35% | growth inhibition [6]: 1.85%

CC(NNC(=S)N1CC2CCC(CC2)C1)c1cccc[n+]1[O-] (stereo unspecified)
growth inhibition [1]: 93.1% (active) | growth inhibition [2]: 37.4% | growth inhibition [3]: 92.5% (active) | growth inhibition [4]: 84.7% (active) | growth inhibition [5]: 48.8% | growth inhibition [6]: 59.6%

Cc1nc(N)sc1C(=O)/C=C/c1ccc([N+](=O)[O-])cc1
growth inhibition [1]: 16.2% | growth inhibition [2]: -2.6% | growth inhibition [3]: -15.7% | growth inhibition [4]: 20.8% | growth inhibition [5]: 15.1% | growth inhibition [6]: 9.45%

CCCCN(CCCC)C1(c2ccccc2)OC(c2ccccc2)=CC1=O (stereo unspecified)
growth inhibition [1]: 1.45% | growth inhibition [2]: 5.75% | growth inhibition [3]: -0.55% | growth inhibition [4]: -10.5% | growth inhibition [5]: 2.8% | growth inhibition [6]: 20.6%

Cc1ccc(C)c2c3c(sc12)CCCC3
growth inhibition [1]: -7.85% | growth inhibition [2]: -5.4% | growth inhibition [3]: -7.15% | growth inhibition [4]: -17.2% | growth inhibition [5]: 0.45% | growth inhibition [6]: 2.95%

O=[N+]([O-])c1ccc2[nH]ccc2c1
growth inhibition [1]: 8.75% | growth inhibition [2]: -4.25% | growth inhibition [3]: -2.7% | growth inhibition [4]: 10.7% | growth inhibition [5]: 3.6% | growth inhibition [6]: 7.5%

O=[N+]([O-])c1ccc2[nH]ncc2c1
growth inhibition [1]: 19.2% | growth inhibition [2]: -8.05% | growth inhibition [3]: 0.35% | growth inhibition [4]: -3.15% | growth inhibition [5]: 8.45% | growth inhibition [6]: 13.7%

COc1cc(OC)c(N=Nc2c(O)n(C)c(=O)n(C)c2=O)cc1Cl
growth inhibition [1]: 6.45% | growth inhibition [2]: -17.8% | growth inhibition [3]: 14.6% | growth inhibition [4]: 3.85% | growth inhibition [5]: 10.6% | growth inhibition [6]: 1%

Cc1cccc(CC(O)c2ccc(C=O)cc2)n1 (stereo unspecified)
growth inhibition [1]: 20.6% | growth inhibition [2]: 14.7% | growth inhibition [3]: 6.75% | growth inhibition [4]: 5.65% | growth inhibition [5]: 14.4% | growth inhibition [6]: 37.5%

Cc1c2oc3c(C)ccc(C(=O)NC4C(=O)NC(C(C)C)C(=O)N5CC(=O)CC5C(=O)N(C)CC(=O)N(C)C(C(C)C)C(=O)OC4C)c3nc-2c(C(=O)NC2C(=O)NC(C(C)C)C(=O)N3CC(=O)CC3C(=O)N(C)CC(=O)N(C)C(C(C)C)C(=O)OC2C)c(N)c1=O (stereo unspecified) (I: TV[X13][Sar][NMeV] / II: TV[X13][Sar][NMeV]; ester I:1-I:C, II:1-II:C; linker I:N-II:N via Actinocin(9to1); configuration not given here)
growth inhibition [1]: -22.6% | growth inhibition [2]: -1.65% | growth inhibition [3]: -3.1% | growth inhibition [4]: 52.4% | growth inhibition [5]: -3.25% | growth inhibition [6]: -42.8%

Cc1cc(CN2CCCCC2)c(O)c(CN2CCCCC2)c1
growth inhibition [1]: -4.3% | growth inhibition [2]: -18.9% | growth inhibition [3]: -13.4% | growth inhibition [4]: -0.2% | growth inhibition [5]: -29.4% | growth inhibition [6]: -7.05%

Cn1cnc2ncnc(NCc3ccc(Cl)c(Cl)c3)c21
growth inhibition [1]: -1.45% | growth inhibition [2]: 18.9% | growth inhibition [3]: -7.35% | growth inhibition [4]: -21.2% | growth inhibition [5]: 4.6% | growth inhibition [6]: -25.1%

CN(O)C(=O)Cc1ccccc1
growth inhibition [1]: 3.5% | growth inhibition [2]: 6.05% | growth inhibition [3]: -0.1% | growth inhibition [4]: 15.8% | growth inhibition [5]: 13.9% | growth inhibition [6]: 16.4%

O=C(Nc1cccc([N+](=O)[O-])c1)C(=O)C(C(=O)c1ccccc1-c1ccccc1)C1OC(=O)c2ccccc21 (stereo unspecified)
growth inhibition [1]: 27.9% | growth inhibition [2]: 3.45% | growth inhibition [3]: 17.9% | growth inhibition [4]: -45% | growth inhibition [5]: -6.85% | growth inhibition [6]: 10.1%

CCCCCCn1cnc2c(=O)[nH]c(N)nc21
growth inhibition [1]: -2% | growth inhibition [2]: 3.5% | growth inhibition [3]: -17.2% | growth inhibition [4]: -7.05% | growth inhibition [5]: -8.65% | growth inhibition [6]: -10.2%

O=[N+]([O-])c1ccc(Cl)c2cccnc12
growth inhibition [1]: 27.2% | growth inhibition [2]: -7.65% | growth inhibition [3]: -0.15% | growth inhibition [4]: 7.3% | growth inhibition [5]: 0.45% | growth inhibition [6]: 50.4%

COc1cc(Br)c(CC(=O)c2ccc3c(c2)OCO3)cc1OC
growth inhibition [1]: 1.65% | growth inhibition [2]: 12.8% | growth inhibition [3]: 7.9% | growth inhibition [4]: -0.7% | growth inhibition [5]: 0% | growth inhibition [6]: 15.2%

COC(=O)c1cc(C(=O)OC)c2c3[nH]cnc3ncn2c1=O
growth inhibition [1]: 24.4% | growth inhibition [2]: 9.85% | growth inhibition [3]: 15.9% | growth inhibition [4]: 18.6% | growth inhibition [5]: 3.65% | growth inhibition [6]: 21.4%

CCCc1n[nH]c(=S)n1N1C(=S)NC(C)(C)C=C1C
growth inhibition [1]: -1.8% | growth inhibition [2]: -2% | growth inhibition [3]: 18.1% | growth inhibition [4]: -10.8% | growth inhibition [5]: 4.1% | growth inhibition [6]: 17.2%

Cc1ccccc1C(=O)c1ccc2ccccc2c1
growth inhibition [1]: 11.4% | growth inhibition [2]: 26.2% | growth inhibition [3]: 28.2% | growth inhibition [4]: 9.35% | growth inhibition [5]: 9.3% | growth inhibition [6]: 25.4%

CCOC(=O)CCOc1ccccc1
growth inhibition [1]: 8% | growth inhibition [2]: 9.1% | growth inhibition [3]: 8.45% | growth inhibition [4]: 3.8% | growth inhibition [5]: -0.85% | growth inhibition [6]: 22.8%

Cc1cn(C2CC(N)C(C(=O)NCC(=O)O)O2)c(=O)[nH]c1=O (stereo unspecified)
growth inhibition [1]: -19.9% | growth inhibition [2]: -54.5% | growth inhibition [3]: -0.6% | growth inhibition [4]: 2.65% | growth inhibition [5]: -40.1% | growth inhibition [6]: -26.1%

N#CCCOC(=O)Nc1cccc(Cl)c1
growth inhibition [1]: 41.7% | growth inhibition [2]: 15.4% | growth inhibition [3]: 27.3% | growth inhibition [4]: 7.3% | growth inhibition [5]: -7.2% | growth inhibition [6]: 33.6%

CC(CO)CCC(O)C(C)(O)C1CCC2(O)C3=CC(=O)C4CC(O)C(O)CC4(C)C3CCC12C (stereo unspecified)
growth inhibition [1]: 4.05% | growth inhibition [2]: -23.5% | growth inhibition [3]: 10.2% | growth inhibition [4]: 7.75% | growth inhibition [5]: 17.8% | growth inhibition [6]: -68.2%

CCOC(=O)C(NC(=O)c1ccccc1)(c1ccc(S(=O)(=O)Nc2onc(C)c2C)cc1)C(F)(F)F (stereo unspecified)
growth inhibition [1]: 7.3% | growth inhibition [2]: -8.9% | growth inhibition [3]: -18.9% | growth inhibition [4]: -12.1% | growth inhibition [5]: -10.6% | growth inhibition [6]: -4.25%

COC(=O)C1=C(C)NC(C)=C(C(=O)OC)C1c1cccc(NO)c1
growth inhibition [1]: 9.6% | growth inhibition [2]: 16.4% | growth inhibition [3]: 47.4% | growth inhibition [4]: 24% | growth inhibition [5]: 43.3% | growth inhibition [6]: 2.85%
